# Source: PubChem BioAssay
# Calls of active or inactive are those of the source.
# How the values were obtained:
# [1] = tested on: Plasmodium falciparum Sir2 (PF13_0152, Sir2A); assay: Plasmodium falciparum Sir2A binding compounds – biochemical, small-molecule microarray, 635 nm fluorescence, primary screen (AID 1098); conditions: fluorescence 635 nm, higher = more signal;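 also: score merges spot fluorescence intensity with its signal-to-noise ratio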
# [2] = probe aDKK1 binding to arrayed compounds – biochemical, biotinylated probe, 635/667 nm fluorescence, primary screen (AID 1099); conditions: small-molecule microarray, higher = more signal;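 also: score merges 667nm spot fluorescence with signal to noise across triplicate slides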
# [3] = probe aCHRDL2 binding to arrayed compounds – biochemical, biotinylated probe, 635/667 nm fluorescence, primary screen (AID 1100); conditions: small-molecule microarray, higher = more signal
# [4] = change in splice reporter luminescence, either direction, cell-based, HEK293, spliceosome inhibition project, primary screen (AID 1101); conditions: HEK293 splicing luciferase reporter, 24 h, higher = more signal, called active from +8 up or from −8 down;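 also: HEK293 cells carrying a splicing-competent luciferase reporter gene; test concentration not given here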
# [5] = target: Fibroblast growth factor 10 (Homo sapiens) (UniProt O15520); assay: compounds binding fibroblast growth factor 10 – biochemical, small-molecule microarray, 635 nm fluorescence, primary screen (AID 1102); conditions: FGF10 binding, fluorescence 635 nm, higher = more signal
# [6] = tested on: glycogen synthase kinase-3 (GSK3A per assay name; protocol says GSK3B); assay: compounds binding glycogen synthase kinase-3 – biochemical, small-molecule microarray, 635 nm fluorescence, GSK3A, primary screen (AID 1103); conditions: fluorescence 635 nm, higher = more signal; also: the record names both GSK3A and GSK3B
# [7] = target: Epidermal growth factor receptor (Homo sapiens) (UniProt P00533); assay: compounds binding epidermal growth factor receptor – biochemical, small-molecule microarray, 635 nm fluorescence, primary screen (AID 1104); conditions: EGFR binding, higher = more signal;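 also: score merges 667 nm emission intensity with spot signal to noise over triplicate slides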
# [8] = target: Follistatin-related protein 3 (Homo sapiens) (UniProt O95633); assay: compounds binding follistatin-related protein 3 – biochemical, small-molecule microarray, 635 nm fluorescence, primary screen (AID 1105); conditions: FSTL3 binding, higher = more signal;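 also: score merges emission near 667 nm and signal to noise per printed spot across three slides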
# [9] = target: Dickkopf-related protein 1 (Homo sapiens) (UniProt O94907); assay: small molecules binding DKK1 protein – biochemical, small-molecule microarray, 635 nm fluorescence scan, primary screen (AID 1106); conditions: higher = more signal;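 also: score merges emission near 667 nm with signal to noise over three replicate slides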
# [10] = tested on: Inhibin beta A chain (activin A); assay: small molecules binding activin A – biochemical, small-molecule microarray, 635 nm fluorescence scan, primary screen (AID 1107); conditions: INHBA, higher = more signal;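 also: mouse activin A protein probed at 4.33 µg/mL on printed slides; score merges bound-protein fluorescence near 667 nm with spot signal-to-noise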
# [11] = tested on: Human papillomavirus type 1a protein E7 (residues 44-93); assay: small molecules binding HPV E7 44-93 – biochemical, small-molecule microarray, residues 44-93, 635 nm fluorescence, primary screen (AID 1108); conditions: fluorescence 635 nm, higher = more signal;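 also: E7 fragment applied at 1 µg/mL in TBST for 1 h at 4 C; score combines spot fluorescence with its signal to noise ratio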
# [12] = hepatitis C replication reporter changes, two-sided – Huh7 cells, luciferase reporter, HCV replication inhibitor project, primary screen (AID 1109); conditions: Huh7 HCV replicon luciferase reporter, 48 h; higher = more signal;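 also: huh7 hepatoma cells harbouring a luciferase neomycin HCV replicon reporter; luciferase luminescence as measure of HCV replicon replication; test concentration not given here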
# [13] = target: Left-right determination factor 2 (Homo sapiens) (UniProt O00292); assay: small molecules binding LEFTY2 protein – biochemical, small-molecule microarray, 635 nm fluorescence scan, primary screen (AID 1110); conditions: higher = more signal
# [14] = target: Calmodulin-1 (Homo sapiens) (UniProt P0DP23); assay: small molecules binding calmodulin-1 with EGTA – biochemical, small-molecule microarray, Cy5-labelled CALM1, profiling panel (AID 1111); conditions: Cy5-CALM1 binding fluorescence, higher = more signal;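 also: labelled calmodulin applied in Tris saline Tween buffer holding calcium plus EGTA and DTT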
# [15] = target: Calmodulin-1 (Homo sapiens) (UniProt P0DP23); assay: small molecules binding Ca-loaded calmodulin-1 – biochemical, small-molecule microarray, Cy5-labelled CALM1, plus calcium, artefact control for SMM control-protein annotation, profiling panel (AID 1112); conditions: Cy5-CALM1 binding fluorescence, higher = more signal;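 also: score merges spot fluorescence with signal to noise from triplicate slides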
# [16] = probe aWnt5a binding to arrayed compounds – biochemical, biotinylated probe, 635/667 nm fluorescence, primary screen (AID 1113); conditions: small-molecule microarray, higher = more signal;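 also: score merges 667 nm fluorescence intensity with signal-to-noise per printed feature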
# [17] = probe aShh binding to arrayed compounds – biochemical, biotinylated probe, 635/667 nm fluorescence, primary screen (AID 1114); conditions: small-molecule microarray, higher = more signal;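 also: probe is biotin-labelled aShh protein from a stem cell growth factor screen; measures binding of labelled protein to compounds printed on the slide; score merges feature fluorescence at 667 nm with signal-to-noise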
# [18] = probe aNog binding to arrayed compounds – biochemical, biotinylated probe, 635/667 nm fluorescence, primary screen (AID 1115); conditions: small-molecule microarray, higher = more signal;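 also: probe is biotinylated aNog protein used at 0.15 µg/mL for 1 h at 4 C; z-score combines 667 nm fluorescence of each spot with its signal to noise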
# [19] = target: Torsin-1A-interacting protein 1 (Homo sapiens) (UniProt Q5JTV8); assay: compound microarray binding of lysate hLAP1 – cell lysate, small-molecule microarray, COS7 lysate, 635/667 nm fluorescence, primary screen (AID 1116); conditions: 635 nm fluorescence, higher = more signal
# [20] = target: Alpha-bungarotoxin (Bungarus multicinctus) (UniProt P60615); assay: compounds binding labelled alpha-BTX control protein – biochemical, small-molecule microarray, Alexa647 label, 635/667 nm fluorescence, artefact control for SMM control protein annotation, profiling panel (AID 1117); conditions: alpha-BTX-A647 binding fluorescence, higher = more signal
# Sequence of Alpha-bungarotoxin (Bungarus multicinctus) (P60615 whole entry, looked up): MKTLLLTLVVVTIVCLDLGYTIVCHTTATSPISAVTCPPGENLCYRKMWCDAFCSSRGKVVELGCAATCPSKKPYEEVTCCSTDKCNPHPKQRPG
# Sequence of Fibroblast growth factor 10 (Homo sapiens) (O15520 whole entry, looked up): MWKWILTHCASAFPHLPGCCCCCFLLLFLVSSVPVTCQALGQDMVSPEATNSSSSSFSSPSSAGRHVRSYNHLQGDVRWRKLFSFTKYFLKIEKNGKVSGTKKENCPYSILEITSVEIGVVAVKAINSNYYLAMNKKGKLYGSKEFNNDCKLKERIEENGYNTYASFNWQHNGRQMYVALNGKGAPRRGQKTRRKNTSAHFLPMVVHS
# Sequence of Epidermal growth factor receptor (Homo sapiens) (P00533 whole entry, looked up): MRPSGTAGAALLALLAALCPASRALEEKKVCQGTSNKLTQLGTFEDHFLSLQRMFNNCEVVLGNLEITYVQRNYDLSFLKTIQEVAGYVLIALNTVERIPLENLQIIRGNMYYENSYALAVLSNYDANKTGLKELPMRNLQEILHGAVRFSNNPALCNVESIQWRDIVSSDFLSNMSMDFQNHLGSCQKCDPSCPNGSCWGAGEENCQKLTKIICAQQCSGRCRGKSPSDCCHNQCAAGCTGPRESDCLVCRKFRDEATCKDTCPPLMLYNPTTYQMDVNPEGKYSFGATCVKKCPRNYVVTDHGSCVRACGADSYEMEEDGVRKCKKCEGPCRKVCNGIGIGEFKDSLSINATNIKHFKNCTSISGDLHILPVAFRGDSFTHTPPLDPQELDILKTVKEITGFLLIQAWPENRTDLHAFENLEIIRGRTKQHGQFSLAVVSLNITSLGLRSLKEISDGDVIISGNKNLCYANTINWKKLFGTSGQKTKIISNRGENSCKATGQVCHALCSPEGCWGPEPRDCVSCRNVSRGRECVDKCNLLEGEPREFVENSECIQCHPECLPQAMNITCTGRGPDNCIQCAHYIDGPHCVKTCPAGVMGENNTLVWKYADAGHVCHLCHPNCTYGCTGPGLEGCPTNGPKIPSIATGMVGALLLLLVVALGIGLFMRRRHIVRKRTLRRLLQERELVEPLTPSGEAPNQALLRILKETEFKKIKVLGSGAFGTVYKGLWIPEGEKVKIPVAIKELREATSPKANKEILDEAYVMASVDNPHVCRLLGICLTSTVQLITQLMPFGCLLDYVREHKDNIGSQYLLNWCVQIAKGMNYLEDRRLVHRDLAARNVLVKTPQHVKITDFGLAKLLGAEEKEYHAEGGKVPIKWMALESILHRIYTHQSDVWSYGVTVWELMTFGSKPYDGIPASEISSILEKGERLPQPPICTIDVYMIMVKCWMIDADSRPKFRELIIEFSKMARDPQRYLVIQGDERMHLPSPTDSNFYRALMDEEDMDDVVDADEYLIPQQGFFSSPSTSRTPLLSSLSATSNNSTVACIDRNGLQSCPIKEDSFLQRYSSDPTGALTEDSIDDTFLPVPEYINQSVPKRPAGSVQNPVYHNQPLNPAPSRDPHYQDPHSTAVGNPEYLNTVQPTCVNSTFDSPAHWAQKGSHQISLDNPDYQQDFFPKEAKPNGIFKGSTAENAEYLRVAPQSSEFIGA
# Sequence of Torsin-1A-interacting protein 1 (Homo sapiens) (Q5JTV8 whole entry, looked up): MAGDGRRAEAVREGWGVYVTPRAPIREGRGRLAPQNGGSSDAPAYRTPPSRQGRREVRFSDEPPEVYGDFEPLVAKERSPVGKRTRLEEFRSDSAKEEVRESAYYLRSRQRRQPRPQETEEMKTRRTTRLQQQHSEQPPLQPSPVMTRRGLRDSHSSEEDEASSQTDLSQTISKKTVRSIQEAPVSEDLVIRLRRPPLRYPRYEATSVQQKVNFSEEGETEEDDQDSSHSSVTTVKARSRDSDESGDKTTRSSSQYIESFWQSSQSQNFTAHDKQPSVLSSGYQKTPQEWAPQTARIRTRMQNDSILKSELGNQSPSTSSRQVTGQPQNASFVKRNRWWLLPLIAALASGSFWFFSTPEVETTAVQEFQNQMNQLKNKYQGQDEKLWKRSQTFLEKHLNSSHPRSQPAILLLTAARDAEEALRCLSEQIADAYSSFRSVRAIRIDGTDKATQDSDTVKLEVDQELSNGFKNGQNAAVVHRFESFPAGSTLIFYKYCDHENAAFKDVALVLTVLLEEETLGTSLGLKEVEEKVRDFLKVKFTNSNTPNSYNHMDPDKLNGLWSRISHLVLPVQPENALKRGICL
# Sequence of Follistatin-related protein 3 (Homo sapiens) (O95633 whole entry, looked up): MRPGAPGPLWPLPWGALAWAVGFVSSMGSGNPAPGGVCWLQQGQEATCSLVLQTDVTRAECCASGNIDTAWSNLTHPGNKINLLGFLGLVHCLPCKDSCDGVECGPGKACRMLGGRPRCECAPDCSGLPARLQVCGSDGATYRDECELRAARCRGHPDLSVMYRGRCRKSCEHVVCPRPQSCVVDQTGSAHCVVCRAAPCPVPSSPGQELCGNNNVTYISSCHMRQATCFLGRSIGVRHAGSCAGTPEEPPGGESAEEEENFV
# Sequence of Dickkopf-related protein 1 (Homo sapiens) (O94907 whole entry, looked up): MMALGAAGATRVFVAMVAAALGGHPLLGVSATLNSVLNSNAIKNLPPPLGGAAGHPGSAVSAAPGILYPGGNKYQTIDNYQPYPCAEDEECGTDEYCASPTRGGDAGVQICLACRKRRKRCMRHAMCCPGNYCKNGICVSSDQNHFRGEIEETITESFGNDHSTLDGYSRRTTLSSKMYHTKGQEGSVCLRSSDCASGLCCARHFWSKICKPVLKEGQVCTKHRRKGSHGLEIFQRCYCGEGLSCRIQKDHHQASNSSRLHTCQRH
# Sequence of Left-right determination factor 2 (Homo sapiens) (O00292 whole entry, looked up): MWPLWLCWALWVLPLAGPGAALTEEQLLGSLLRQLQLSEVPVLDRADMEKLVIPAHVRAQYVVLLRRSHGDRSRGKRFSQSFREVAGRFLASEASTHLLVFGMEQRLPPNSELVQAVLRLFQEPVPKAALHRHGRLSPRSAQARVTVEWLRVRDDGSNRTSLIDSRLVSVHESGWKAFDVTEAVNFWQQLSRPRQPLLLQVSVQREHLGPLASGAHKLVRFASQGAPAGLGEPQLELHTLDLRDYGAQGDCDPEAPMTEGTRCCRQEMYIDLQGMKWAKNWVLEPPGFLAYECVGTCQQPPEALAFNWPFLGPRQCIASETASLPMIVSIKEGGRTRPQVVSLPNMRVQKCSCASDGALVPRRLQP
Compound,composite z-score [1],composite z-score [2],composite z-score [3],z-score [4],composite z-score [5],composite z-score [6],composite z-score [7],composite z-score [8],composite z-score [9],composite z-score [10],composite z-score [11],z-score [12],composite z-score [13],composite z-score [14],composite z-score [15],composite z-score [16],composite z-score [17],composite z-score [18],composite z-score [19],composite z-score [20]
CC(C)C(CO)N1C(=O)[C@@H]2[C@H]3C(=O)OCC=C[C@H]3OC23C=CCN(Cn2nnc4ccccc42)C(=O)[C@@H]13 (stereo not given in full),0.335,-0.374,0.465,0.184 (inactive),-0.777,-1.05,-0.851,-1.41,-1.18,-1.33,-0.484,-0.634,-0.734,-0.323,0.608,-0.226,0.35,-0.358,-0.273,-0.284
O=C1C2C=CC(C(O)c3cccc4ccccc34)N(Nc3ccccc3)C2C(=O)N1c1ccccc1 (stereo not given),1.54,1.33,0.945,-0.272 (inactive),1.09,1.28,0.346,1.43,0.0156,1.15,1.38,-1.29,0.321,0.972,-0.8,0.0725,0.424,1.05,0.759,2.06
COCCOC(=O)N1C(=O)[C@@]2(c3cc(C#CCC(C(=O)OC)C(=O)OC)ccc31)[C@H](c1ccc(OCCO)cc1)N1[C@H](c3ccccc3)[C@H](c3ccccc3)OC(=O)[C@H]1[C@@H]2C(N)=O,1.46,0.0751,0.443,-1.6 (inactive),1.1,1.24,0.603,1.26,0.57,0.324,1.35,-1.12,0.535,1.61,0.193,-0.0718,0.0639,0.129,-0.189,0.992
CCC[C@@H]1C[C@@]1(CCC)[C@@H](NC(=O)c1ccco1)c1ccc(Cl)cc1,-0.585,-0.0347,0.762,-3.52 (inactive),0.14,-2.1,-0.414,-0.722,-0.366,0.447,-1.06,-0.49,-0.936,-0.177,0.0344,-0.252,0.254,0.756,-0.678,-0.0776
COc1ccc(C#Cc2ccc3c(c2)[C@]2(C(=O)N3)[C@H](C(=O)O)[C@H]3C(=O)O[C@H](c4ccccc4)[C@H](c4ccccc4)N3[C@@H]2c2ccc(OCCO)cc2)cc1,1.48,0.192,0.296,-0.825 (inactive),0.929,0.984,0.45,0.486,0.195,-0.159,0.873,-1.92,0.336,2.25,0.87,-0.0617,0.0492,0.141,2,2.28
